A selection: hits, their analogues and other compounds. The true share with any hit is near 0.38%.
Rab2 wt GTP: modulators of GTP binding to Rab2A wildtype, primary screen, biochemical, dog, bead-based flow cytometry, multiplex; Ras-related protein Rab-2A (Canis lupus familiaris), P61105; GST-Rab2 wt beads, Bodipy-GTP binding; GTP binding activity, % at 10 µM; actives 0.19% (n = 190,000); AID 760, 2007;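 active = GTP binding activity at least 20 points away from 100%, either lowered or raised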;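 note: 0% = beads with excess unlabeled GTP and 100% = no-compound control corrected for plate trend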
Rac1 act GTP bind: GTP binding modulators of activated mutant Rac1, primary screen, biochemical, bead-based flow cytometry, multiplex, fluorescent GTP. Ras-related C3 botulinum toxin substrate 1 (Homo sapiens), P63000. percent activity (GTP binding), % at 10 µM. actives 0.11% (n = 190,000). GST-Rac1 activated beads; actives lie on both sides; 100% means binding = to untreated wells;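 active = GTP binding at least 20 percentage points away from the 100% baseline, in either direction, so actives lie on both sides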
Rac1 wt GTP bind: wildtype Rac1 GTP binding modulators, primary screen, biochemical, GST-Rac1 beads, flow cytometry, multiplex. fluorescent GTP binding; actives lie on both sides; 0 = cold GTP competed, 100 = untreated. actives 0.27% (n = 190,000). GTP binding activity (% of control), % at 10 µM. Ras-related C3 botulinum toxin substrate 1 (Homo sapiens), P63000;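 active = GTP binding activity at least 20 points away from the 100% control level, either lower or higher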
Rab7 wt modul: modulators of GTP binding to Rab7, primary screen, biochemical, wildtype, multiplex bead flow cytometry; AID 758, 2007; Rab7 GTPase wild type (dog), Bodipy-FL-GTP binding; actives 0.055% (n = 190,000); GST-Rab7 beads, fluorescent GTP binding; actives lie on both sides; untreated = 100%, excess cold GTP = 0%; GTP binding activity (percent of control), % at 10 µM;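 active = fluorescent GTP binding to Rab7 beads changed by at least 20 points from the 100% baseline, either direction, mostly lower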;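 note: median green fluorescence of bound Bodipy-FL-GTP per Rab7 bead population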
HRas wt GTP: modulators of GTP binding to HRas wildtype, primary screen, biochemical, bead-based flow cytometry, multiplex; GTPase HRas (Homo sapiens), P01112; GST-Ras wt beads, Bodipy-FL-GTP binding; actives lie on both sides; GTP binding activity, % at 10 µM; actives 0.14% (n = 190,000);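 active = GTP binding activity at least 20% away from the 100% baseline, either lowered as inhibitor or raised as activator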;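 note: 0% = unlabeled GTP competition control and 100% = no-compound control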
Target sequence (P01112 whole entry, looked up): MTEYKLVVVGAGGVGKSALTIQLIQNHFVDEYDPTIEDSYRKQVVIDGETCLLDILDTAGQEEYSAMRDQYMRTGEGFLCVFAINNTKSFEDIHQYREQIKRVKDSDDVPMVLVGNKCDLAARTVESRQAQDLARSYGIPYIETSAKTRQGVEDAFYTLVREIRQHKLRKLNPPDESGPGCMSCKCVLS
Cdc42 wt: modulators of GTP binding to wildtype Cdc42, primary screen, biochemical, multiplex bead flow cytometry, Bodipy-GTP | Cell division control protein 42 homolog (Homo sapiens), P60953 | GST-Cdc42 beads; actives lie on both sides | percent activity (GTP binding), % at 10 µM | actives 0.2% (n = 190,000);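 active = percent activity GTP binding at least 20 points away from the 100% baseline, either down as inhibitor or up as activator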;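 note: median bead fluorescence of bound Bodipy-FL-GTP at 100 nM; 0% = excess unlabeled GTP control and 100% = no compound control; below 100% means less GTP binding so inhibitor and above means activator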
Target sequence (P60953 whole entry, looked up): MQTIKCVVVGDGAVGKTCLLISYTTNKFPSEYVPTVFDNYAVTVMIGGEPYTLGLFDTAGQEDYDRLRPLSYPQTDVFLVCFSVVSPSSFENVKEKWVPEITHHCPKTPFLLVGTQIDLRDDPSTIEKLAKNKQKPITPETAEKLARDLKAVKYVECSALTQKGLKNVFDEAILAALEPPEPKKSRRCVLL
An asterisk follows results filed as active; ? = inconclusive; [ ] = remark or other dose.

SMILES	Rab2 wt GTP	Rac1 act GTP bind	Rac1 wt GTP bind	Rab7 wt modul	HRas wt GTP	Cdc42 wt
CCN=C1S/C(=C\c2cn(CC)c3ccccc23)C(=O)N1CC	102	100	103	103	102	100
Cc1ccsc1/C=N/n1c(-c2ccncc2)n[nH]c1=S	100	101	100	102	101	102
Cc1c(CCC(=O)O)c(=O)oc2cc(O)ccc12	98	99	100	102	101	102
CCN(CC)CCNC(=O)c1cc2cc(Br)ccc2s1	98	94	97	97	98	98
Cc1nc2ccccn2c1-c1csc(Nc2cccc(O)c2)n1	82	87	75*	88	83	82
CCOC(=O)Cn1nnnc1C(CC)N(Cc1cccs1)Cc1cc2cc(C)ccc2[nH]c1=O (stereo not drawn)	100	99	102	103	102	100
CCOC(=O)c1sc(NN=C(C(=O)OC)C(=O)OC)c(C(=O)OCC)c1C	95	96	100	97	96	98
O=C(Nc1ccccc1)C1=C(c2ccccc2)S(=O)(=O)CCS1(=O)=O	87	81	87	98	90	77*
Cn1c(SCC(=O)N/N=C/c2ccc([N+](=O)[O-])s2)nnc1-c1ccc(Cl)cc1	99	98	103	102	99	100
O=Nc1c(O)[nH]c2ccc(F)cc12	96	93	100	102	96	94
O=C(Cn1cnc2c(nnn2Cc2ccccc2F)c1=O)NCC1CCCO1 (stereo not drawn)	126*[activator]	104	120*[activator]	109	109	118
Cc1cccc(C)c1OC(=O)C(c1ccccc1)c1ccccc1	99	100	104	102	101	100
C/C(=N\Nc1ccc(S(N)(=O)=O)cc1[N+](=O)[O-])c1ccc2c(c1)OCO2	85	88	76*	97	89	84
O=C(O)C1=C[C@@H](c2ccccc2)C[C@@H](OCc2ccc(CO)cc2)O1	94	92	93	101	92	90
O=C(Nc1nccs1)c1ccc(-c2cccc([N+](=O)[O-])c2)o1	84	86	76*	102	84	82
c1ccc2[nH]c3cc4ncnc4cc3nc2c1	77*	91	79*	87	77*	83
CCOC(=O)c1c(NC(=O)/C=C/c2ccc3c(c2)OCO3)sc(C)c1CC	85	77*	87	92	91	83
CCc1ccc(C2NC(=S)NC3=C2C(=O)CC(C)(C)C3)cc1 (stereo not drawn)	102	100	104	101	101	106
CC(C)CCn1c(CN2CCN(Cc3ccccc3)CC2)nc2c1c(=O)n(C)c(=O)n2C	123*[activator]	120*[activator]	159*[activator]	105	116	156*[activator]
O=C(CSc1ncnc2c1oc1ccccc12)NCc1ccc(F)cc1	97	94	95	98	94	93
CC(C)NC(=O)/C=C/C(=O)O	101	97	102	107	101	98
O=C(c1ccc2c(=O)n(-c3ccccc3)c(=O)[nH]c2c1)N1CCN(c2ccc(F)cc2)CC1	105	101	110	107	105	106
COc1cc(-c2cc(=O)c3c(O)cc(O)cc3o2)ccc1O	83	88	78*	93	83	82
COc1cc(/C=N/Nc2nncn2/N=C/c2ccc(O)c(OC)c2)ccc1O	79*	86	75*	91	76*	77*
Cc1ccc(N2C(=O)c3ccccc3C2Nc2cccnc2)nc1 (stereo not drawn)	104	103	121*[activator]	99	101	110
SMILES	Rab2 wt GTP	Rac1 act GTP bind	Rac1 wt GTP bind	Rab7 wt modul	HRas wt GTP	Cdc42 wt
O=C(N1CCOCC1)C12CC3CC(C1)CC(n1cnc(Cl)n1)(C3)C2	101	100	105	97	102	106
COc1ccc(C(=O)CSc2ccc3nnc(-c4cccnc4)n3n2)cc1	95	96	88	101	98	92
Cc1cc(/C=c2\sc3nc4ccccc4n3c2=O)c(C)n1-c1ccc(C(=O)O)cc1	85	76*	81	94	88	78*
S=C(NCCc1ccccc1)N1CCn2cccc2C1c1cccnc1 (stereo not drawn)	80	77*	78*	86	81	78*
O=C1/C(=C\c2cccnc2)Sc2ccccc21	89	88	84	90	90	72*
CCOc1ccc(Cn2c3ccc(OC)cc3c3nc4ccccc4nc32)cc1	130*[activator]	115	124*[activator]	?	119	103
COc1cc2c(cc1OC)-c1cc(NCc3ccccn3)nc(=O)n1CC2	80	84	83	87	79*	79*
CCN(CC)c1ccc(-c2nn3c(-c4cccnc4)nnc3s2)cc1	73*	84	83	88	73*	72*
CC(C)CN=Cc1c(O)c([N+](=O)[O-])cc2oc3c(c12)CCCC3	94	94	97	95	97	97
CC(=O)n1nc(-c2ccccc2)nc1NCc1ccc(N(C)C)cc1	92	92	92	92	91	95
Cc1ccccc1-n1c(SCc2c(C)noc2C)nnc1-c1cccnc1	115	110	132*[activator]	111	110	118
COc1ccc(CN=C(Nc2ccccc2)SC2CC(=O)N(C)C2=O)cc1 (stereo not drawn)	102	101	104	100	105	103
COc1cccc(/C=C/C(=O)Nc2ccccc2N2CCOCC2)c1	51*	50*	48*	23*	53*	54*
Cc1cc(C)n(C(=O)CNC(=O)c2ccc3c(c2)OCCO3)n1	32*	33*	29*	20*	38*	34*
CCn1cc(C(=O)OCC(=O)c2cc(C)n(-c3cccc(C(F)(F)F)c3)c2C)c(=O)c2ccc(C)nc21	72*	74*	70*	83	80	79*
O=C(OCCN1CCCCC1)c1cc2ccccc2o1	106	102	123*[activator]	102	106	114
c1ccc(CN(Cc2ccccc2)c2nn[nH]n2)cc1	92	89	94	103	93	91

Source: PubChem
